# Data taken from PubChem BioAssay (NCATS).
# Several values for one entry are separate records, joined by “and”; a condition that tells them apart may be missing. Equal entries are not always repeated. Records with an inconclusive call do not appear. Entries that show only a call come without a potency. Some compounds were tested as several samples or in several runs, with calls that do not always agree. Activity calls are given as the source filed them. Unless noted, calls come from the whole dose curve; as a rule, active = well fitted curve in the direction sought with a large enough effect; inconclusive = small, poorly fitted or top-dose-only effect, or another doubt; inactive = no such curve, though single readings can be large; an effect the other way counts as inactive or inconclusive.
# Key:
# [1] = biological target: Glucocorticoid receptor (Homo sapiens) (UniProt P04150); assay: GR-GFP Redistribution (AID 450;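 active = compounds whose dose series gives a full or clear partial fitted curve of increased nuclear translocation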; note: potency is the fitted concentration of half-maximal effect); conditions: U2OS GR-GFP nuclear translocation, laser cytometry, 2 h
# [2] = biological target: Glucocorticoid receptor (Homo sapiens) (UniProt P04150); assay: GR-EFC Redistribution (AID 451; calls by dose curve; note: potency is the fitted concentration of half-maximal effect); conditions: CHO-K1 GR-EFC translocation, beta-gal luminescence, 2 h
# Method in brief: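 Translocation of GR-ED fusion to nuclear EA restores b-gal, read by luminescence after 1 h room-temperature detection. Engineered CHO-K1 biosensor cells, 1,000/well, exposed 2 h at 37 C to titrations up to 46 uM final.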
# [3] = biological target: Mitogen-activated protein kinase 10 (Mus musculus) (UniProt Q61831); assay: JNK3 AlphaScreen Assay (AID 530; active = well fitted curve in either direction with a large enough effect, not every such curve was filed as active;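 note: kinase came from lysate of stimulated human HepG2 cells; signal reports phosphorylation of biotinylated GST-cJun 1-79 at Ser73 with 10 µM ATP; series mostly up to about 57 µM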)
# Method in brief: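 Kinase buffer: 20 mM Tris-HCl pH 7.6, 10 mM MgCl2, 1 mM DTT, 0.1 mM Na3VO4, 0.01% Tween-20; ATP 10 uM. Substrate biotin-GST-cJun(1-79), enzyme from activated HepG2 lysates. Detection by Ser73 phospho-antibody AlphaScreen.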
# [4] = biological target: 3',5'-cyclic-AMP phosphodiesterase 4B (Homo sapiens) (UniProt Q07343); assay: qHTS Assay for Inhibitors of PDE-IV (AID 607; active = well fitted activation curve with a large enough effect in the main read-out, with a control signal flat, not every such curve was filed as active)
# Method in brief: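 HEK293 ACTOne cells with CNG channel (1000/well), endogenous PDE4; membrane potential dye, compounds up to 22.9 uM final. Fluorescence Ex 535/Em 590; RO 20-1724 (100 uM final) as reference.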
# [5] = biological target: Ubiquitin carboxyl-terminal hydrolase 1 (Homo sapiens) (UniProt O94782); assay: Inhibitors of USP1/UAF1: Pilot qHTS (AID 504865);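 note: rhodamine fluorescence freed from ubiquitin-rhodamine substrate followed over time; top concentration of the series differs between compounds; nearly all actives have a fitted effect of over 35% in size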
# Method in brief: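 1nM USP1/UAF1 + cpd, 15 min RT; start w/ Ub-Rho 150nM final; kinetic FL 480/540 nm, 6 reads q60 s. Buffer 50mM HEPES pH 7.8, 0.5mM EDTA, 1mM TCEP, 0.01% Tween-20, 0.1 mg/ml BSA.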
# [6] = biological target: DNA dC->dU-editing enzyme APOBEC-3G (Homo sapiens) (UniProt Q9HC16); assay: qHTS for inhibitors of Vif-A3G interactions: Validation (AID 588379)
# Method in brief: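 Yellow fluorescence (Ex 488, Em 500-530) of Vif-coexpressing HeLa A3G-eYFP cells, scanned by Acumen cytometer, reports blocked A3G degradation. Cells plated at 700/well overnight at 37 deg C before compound addition, then a further overnight compound incubation at 37 deg C.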
# [7] = tested on: Zika virus NS2B-NS3 protease; assay: Primary screen GU AMC qHTS for Zika virus inhibitors (AID 1347154); note: nearly all actives have a fitted effect of over 70% in size; note: potency is the fitted concentration of half-maximal effect
# Method in brief: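 Fluorogenic AMC-substrate cleavage by noncovalent NS2B-NS3 protease complex (25 nM, pH 8.0 Tris buffer with Tween 20) followed for 15 minutes at room temperature (~20% conversion). Percent inhibition from ex340/em450 signal change, fitted by 4-parameter Hill equation.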
# [8] = Primary qHTS for small molecule stabilizers of the endoplasmic reticulum resident proteome: Secreted ER Calcium Modulated Protein (SERCaMP) assay (AID 1508630)
# Method in brief: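 The SH-SY5Y reporter protocol was run at 3 concentrations up to 38.3 uM (primary) or 11 concentrations (follow-up): 16 h compound, 100 nM thapsigargin for 4 h, then extracellular luciferase luminescence.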
# [9] = biological target: Cytochrome P450 1A2 (Homo sapiens) (UniProt P05177); assay: p450-cyp1a2 (AID 410; calls by dose curve; note: potency is the fitted concentration of half-maximal effect)
# Method in brief: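 Read-out is luminescence from luciferin produced by CYP1A2 demethylation of Luciferin-ME (100uM, at Km). Detection reagent stopped the 60 min NADPH-dependent reaction; signals were normalized to 57 uM furafylline.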
# [10] = biological target: Cytochrome P450 3A4 (Homo sapiens) (UniProt P08684); assay: qHTS Assay for Activators of Cytochrome P450 3A4 (AID 885); note: nearly all actives have a fitted effect of over 65% in size
# Method in brief: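 Human CYP3A4 dealkylates Luciferin-PPXE to luciferin, which luciferase detection converts to light. Substrate was at its KM (25uM), buffer 200mM KPO4, reaction 60 min at RT.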
# [11] = biological target: Guanine nucleotide-binding protein G(i) subunit alpha-1 (Homo sapiens) (UniProt P63096); assay: qHTS Assay for Inhibitors of RGS12 GoLoco Motif Activity (Green Fluorophore) (AID 879);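 note: negative values mean loss of peptide binding seen as reduced polarization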
# Method in brief: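 A drop in FITC polarization marked displacement of the FITC-tagged RGS12 GoLoco peptide (10 nM) from Gαi1 (50 nM). Compounds were incubated 10 min at room temperature in Tris pH 7.5 buffer containing 150 mM NaCl, 0.1 mM GDP and 0.05% NP40; unlabeled peptide titration served as control.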
# [12] = qHTS Assay for Identification of Small Molecule Antagonists for NFkB Signaling Pathway (AID 895; active = well fitted inhibition curve with a large enough effect in the signal ratio, with a control signal flat, not every such curve was filed as active; the % refers to the signal ratio)
# Method in brief: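 Beta-lactamase reporter read-out (460 and 530 nm emission ratio, 405 nm excitation, 2 hrs substrate loading RT) after 5 hr stimulation with 10 pM TNF alpha in compound-treated NFkB-bla ME-180 cells in low-serum medium.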
# [13] = qHTS Assay for Identification of Small Molecule Agonists for Thrombopoietin (TPO) Signaling Pathway (AID 917); note: potency is the fitted concentration of half-maximal effect
# Method in brief: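 Ba/F3 (mouse) + hTPO receptor + GpIIb-promoter luciferase; IL-3 withdrawn overnight; compound + 26 pM TPO (EC50), 24 hrs, 37 C, 5% CO2; Steadylite luminescence, 10 min RT.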
# [14] = biological target: Muscarinic acetylcholine receptor M1 (Rattus norvegicus) (UniProt P08482); assay: qHTS Assay for Antagonists of Acetylcholine Muscarinic M1 Receptor: Kinetic Measurement of Intracellular Calcium Response (AID 943);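 note: Fluo-4 calcium signal as peak divided by basal fluorescence over 4 min; series mostly up to about 35 µM; nearly all actives have a fitted effect of over 75% in size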
# Method in brief: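 Quantitative HTS in CHO-M1 (rat receptor) cells: 10 min compound exposure ahead of 100 nM carbachol, Fluo-4 fluorescence followed 4 min, value expressed as peak-to-basal ratio.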
# [15] = biological target: Muscarinic acetylcholine receptor M1 (Rattus norvegicus) (UniProt P08482); assay: qHTS Assay for Antagonists of Acetylcholine Muscarinic M1 Receptor: Measurement of IP-One Response (AID 944); note: nearly all actives have a fitted effect of over 75% in size
# Method in brief: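 Antagonism was measured as loss of carbachol-driven (EC80) IP1 accumulation in CHO cells carrying rat M1, using a homogeneous IP-One TR-FRET kit read at 620 and 665 nm.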
# [16] = biological target: Pyruvate kinase PKM (Homo sapiens) (UniProt P14618); assay: qHTS Assay for Activators of Human Muscle Pyruvate Kinase (AID 954; active = well fitted curve in the direction sought with a large enough effect, not every such curve was filed as active)
# Method in brief: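 Compound pinned into substrate mix (0.5 mM PEP, 0.1 mM ADP), then 0.1 nM PKM2 added; 1 h, RT. Stop/detection luciferase reagent added, luminescence read. Normalized to no-inhibition and no-enzyme or reference-inhibitor controls.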
# [17] = biological target: Pyruvate kinase PKM (Homo sapiens) (UniProt P14618); assay: qHTS Assay for Inhibitors of Human Muscle Pyruvate Kinase (AID 958); conditions: purified human PKM enzyme activity
# Method in brief: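 ATP production by PKM2 detected via luciferase luminescence after 1 h room-temperature reaction (0.1 nM enzyme, PEP at Km 0.5 mM, ADP 0.1 mM, pH 7.2 imidazole buffer). Inhibition scaled to no-enzyme control; activation referenced to 0.3 nM enzyme wells.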
# [18] = biological target: Pyruvate kinase (Leishmania mexicana) (UniProt Q27686); assay: qHTS Validation Assay for Activators of Leishmania Mexicana Pyruvate Kinase (AID 959)
# Method in brief: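 Purified LmPYK (E451W mutant, 0.2 nM) was incubated 1 h at room temperature with 0.5 mM PEP and 0.1 mM ADP in 50 mM imidazole pH 7.2, 50 mM KCl, 7 mM MgCl2; ATP formed was read by PKLight luminescence, normalized to DMSO wells.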
# [19] = biological target: alpha-glucosidase (Oryza sativa, rice) (UniProt Q653V4); assay: Counterscreen for Glucocerebrosidase Inhibitors: qHTS Assay for Rice alpha-Glucosidase at pH 5.0 (AID 997)
# Method in brief: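 Endpoint fluorogenic assay at pH 5.0: compounds (0.7 nM to 77 uM) titrated against 4 nM rice enzyme and 400 uM 4-MU-alpha-glucoside for 20 min at room temperature; NaOH/glycine stop, read ex 365/em 440 nm, Hill-fitted AC50.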
# 3',5'-cyclic-AMP phosphodiesterase 4B (Homo sapiens), sequence (Q07343 whole entry, looked up): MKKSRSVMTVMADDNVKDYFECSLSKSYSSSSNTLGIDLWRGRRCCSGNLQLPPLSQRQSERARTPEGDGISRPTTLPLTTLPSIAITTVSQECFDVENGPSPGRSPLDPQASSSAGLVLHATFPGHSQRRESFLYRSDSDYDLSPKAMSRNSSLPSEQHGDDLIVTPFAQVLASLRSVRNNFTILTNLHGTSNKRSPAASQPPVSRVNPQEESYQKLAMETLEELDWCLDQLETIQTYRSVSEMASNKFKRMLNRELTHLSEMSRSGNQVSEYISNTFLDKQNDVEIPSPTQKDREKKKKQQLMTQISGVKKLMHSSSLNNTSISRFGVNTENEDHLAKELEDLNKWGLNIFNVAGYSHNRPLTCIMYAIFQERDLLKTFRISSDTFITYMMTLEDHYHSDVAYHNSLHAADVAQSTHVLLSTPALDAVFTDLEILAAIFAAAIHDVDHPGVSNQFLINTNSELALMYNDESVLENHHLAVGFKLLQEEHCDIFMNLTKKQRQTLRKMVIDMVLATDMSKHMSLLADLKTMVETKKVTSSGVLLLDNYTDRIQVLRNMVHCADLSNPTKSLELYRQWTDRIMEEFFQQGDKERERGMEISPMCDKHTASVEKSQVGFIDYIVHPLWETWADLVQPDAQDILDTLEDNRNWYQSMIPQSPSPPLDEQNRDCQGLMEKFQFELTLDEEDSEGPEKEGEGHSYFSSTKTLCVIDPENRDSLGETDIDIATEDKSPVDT
# Glucocorticoid receptor (Homo sapiens), sequence (P04150 whole entry, looked up, the tested form may be a part): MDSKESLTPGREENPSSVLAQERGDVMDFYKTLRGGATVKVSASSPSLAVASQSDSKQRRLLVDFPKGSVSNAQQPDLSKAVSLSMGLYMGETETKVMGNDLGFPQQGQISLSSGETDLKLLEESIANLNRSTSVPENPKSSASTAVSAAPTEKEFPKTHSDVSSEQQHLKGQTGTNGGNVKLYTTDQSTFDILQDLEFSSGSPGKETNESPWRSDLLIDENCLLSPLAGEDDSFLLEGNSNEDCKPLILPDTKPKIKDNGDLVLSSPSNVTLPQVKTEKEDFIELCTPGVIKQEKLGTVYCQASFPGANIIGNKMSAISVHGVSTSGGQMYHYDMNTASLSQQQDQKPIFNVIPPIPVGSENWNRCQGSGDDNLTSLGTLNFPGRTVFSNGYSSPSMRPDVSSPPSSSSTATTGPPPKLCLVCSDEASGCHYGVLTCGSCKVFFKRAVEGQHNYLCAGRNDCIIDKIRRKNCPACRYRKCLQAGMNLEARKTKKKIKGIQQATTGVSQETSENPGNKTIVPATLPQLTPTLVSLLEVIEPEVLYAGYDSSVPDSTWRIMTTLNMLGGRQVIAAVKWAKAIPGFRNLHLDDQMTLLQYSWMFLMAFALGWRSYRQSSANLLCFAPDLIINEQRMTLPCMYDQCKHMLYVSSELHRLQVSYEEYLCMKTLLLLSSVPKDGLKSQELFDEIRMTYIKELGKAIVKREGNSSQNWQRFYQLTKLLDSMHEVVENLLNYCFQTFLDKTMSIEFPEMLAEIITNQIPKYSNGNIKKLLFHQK
# DNA dC->dU-editing enzyme APOBEC-3G (Homo sapiens), sequence (Q9HC16 whole entry, looked up): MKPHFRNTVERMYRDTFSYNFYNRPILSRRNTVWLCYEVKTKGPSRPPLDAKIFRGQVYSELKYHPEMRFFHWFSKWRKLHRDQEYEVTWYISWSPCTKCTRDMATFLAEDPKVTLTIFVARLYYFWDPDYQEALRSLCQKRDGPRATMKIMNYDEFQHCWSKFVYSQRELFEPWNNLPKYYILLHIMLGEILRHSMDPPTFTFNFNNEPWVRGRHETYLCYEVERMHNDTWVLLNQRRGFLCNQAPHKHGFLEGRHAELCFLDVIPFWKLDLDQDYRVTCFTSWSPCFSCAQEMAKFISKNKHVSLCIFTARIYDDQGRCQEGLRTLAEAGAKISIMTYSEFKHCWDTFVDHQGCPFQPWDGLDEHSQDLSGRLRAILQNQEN
# Ubiquitin carboxyl-terminal hydrolase 1 (Homo sapiens), sequence (O94782 whole entry, looked up): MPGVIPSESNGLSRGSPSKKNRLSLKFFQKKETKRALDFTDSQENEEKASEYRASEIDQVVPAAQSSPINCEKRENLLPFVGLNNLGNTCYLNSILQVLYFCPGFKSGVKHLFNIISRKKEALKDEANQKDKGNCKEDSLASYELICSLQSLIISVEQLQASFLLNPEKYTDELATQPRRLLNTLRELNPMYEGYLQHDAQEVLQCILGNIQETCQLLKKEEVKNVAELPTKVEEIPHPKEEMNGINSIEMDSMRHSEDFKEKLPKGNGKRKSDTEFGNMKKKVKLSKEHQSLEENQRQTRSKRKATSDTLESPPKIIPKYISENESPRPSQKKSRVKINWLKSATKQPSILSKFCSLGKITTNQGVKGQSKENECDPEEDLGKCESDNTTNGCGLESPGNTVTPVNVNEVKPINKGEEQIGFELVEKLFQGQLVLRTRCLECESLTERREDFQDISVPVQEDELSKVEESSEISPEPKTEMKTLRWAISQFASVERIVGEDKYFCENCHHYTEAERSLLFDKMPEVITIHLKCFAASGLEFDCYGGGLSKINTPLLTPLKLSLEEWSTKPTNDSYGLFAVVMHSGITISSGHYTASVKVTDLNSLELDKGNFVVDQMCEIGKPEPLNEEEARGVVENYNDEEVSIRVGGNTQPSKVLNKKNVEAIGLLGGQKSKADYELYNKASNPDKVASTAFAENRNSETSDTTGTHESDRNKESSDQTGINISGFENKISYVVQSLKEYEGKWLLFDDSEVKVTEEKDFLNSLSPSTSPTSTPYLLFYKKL
# Cytochrome P450 1A2 (Homo sapiens), sequence (P05177 whole entry, looked up): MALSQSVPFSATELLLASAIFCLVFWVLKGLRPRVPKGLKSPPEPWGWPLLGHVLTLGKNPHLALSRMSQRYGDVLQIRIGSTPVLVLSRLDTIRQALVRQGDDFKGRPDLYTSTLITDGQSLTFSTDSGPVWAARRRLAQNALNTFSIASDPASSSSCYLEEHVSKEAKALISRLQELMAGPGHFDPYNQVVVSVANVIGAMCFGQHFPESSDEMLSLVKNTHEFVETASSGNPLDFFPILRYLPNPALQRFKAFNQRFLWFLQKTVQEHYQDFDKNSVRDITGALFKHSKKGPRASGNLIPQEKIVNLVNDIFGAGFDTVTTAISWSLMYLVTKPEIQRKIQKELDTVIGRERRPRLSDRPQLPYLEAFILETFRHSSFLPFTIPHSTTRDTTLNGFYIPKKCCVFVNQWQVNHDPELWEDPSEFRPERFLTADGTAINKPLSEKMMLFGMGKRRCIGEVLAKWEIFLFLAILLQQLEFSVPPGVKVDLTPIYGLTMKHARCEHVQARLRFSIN
# Cytochrome P450 3A4 (Homo sapiens), sequence (P08684 whole entry, looked up): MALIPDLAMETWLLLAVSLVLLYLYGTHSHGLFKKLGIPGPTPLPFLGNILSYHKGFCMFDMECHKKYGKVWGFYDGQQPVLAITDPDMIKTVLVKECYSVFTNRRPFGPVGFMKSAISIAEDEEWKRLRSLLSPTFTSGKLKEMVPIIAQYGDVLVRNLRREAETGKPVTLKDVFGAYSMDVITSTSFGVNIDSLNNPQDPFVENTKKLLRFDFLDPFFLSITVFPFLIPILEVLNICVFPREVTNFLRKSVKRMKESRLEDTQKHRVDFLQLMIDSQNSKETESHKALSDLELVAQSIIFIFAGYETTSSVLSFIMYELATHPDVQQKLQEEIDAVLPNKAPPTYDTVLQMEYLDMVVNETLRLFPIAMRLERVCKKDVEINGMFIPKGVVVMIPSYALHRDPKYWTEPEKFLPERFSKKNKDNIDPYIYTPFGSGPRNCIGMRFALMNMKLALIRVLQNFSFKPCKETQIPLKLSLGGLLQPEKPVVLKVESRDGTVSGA
# Muscarinic acetylcholine receptor M1 (Rattus norvegicus), sequence (P08482 whole entry, looked up): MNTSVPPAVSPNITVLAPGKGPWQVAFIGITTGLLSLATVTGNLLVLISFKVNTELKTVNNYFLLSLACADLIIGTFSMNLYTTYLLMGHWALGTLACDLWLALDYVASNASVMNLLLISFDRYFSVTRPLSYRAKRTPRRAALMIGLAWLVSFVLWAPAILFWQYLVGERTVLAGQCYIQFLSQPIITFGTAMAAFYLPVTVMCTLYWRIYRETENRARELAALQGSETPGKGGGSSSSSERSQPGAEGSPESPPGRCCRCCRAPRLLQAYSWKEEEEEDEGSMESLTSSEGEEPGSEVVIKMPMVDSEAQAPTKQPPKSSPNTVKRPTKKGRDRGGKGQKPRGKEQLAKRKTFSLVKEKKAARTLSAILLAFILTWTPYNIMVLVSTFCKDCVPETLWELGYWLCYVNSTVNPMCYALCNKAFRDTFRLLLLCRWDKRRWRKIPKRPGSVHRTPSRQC
# Pyruvate kinase PKM (Homo sapiens), sequence (P14618 whole entry, looked up): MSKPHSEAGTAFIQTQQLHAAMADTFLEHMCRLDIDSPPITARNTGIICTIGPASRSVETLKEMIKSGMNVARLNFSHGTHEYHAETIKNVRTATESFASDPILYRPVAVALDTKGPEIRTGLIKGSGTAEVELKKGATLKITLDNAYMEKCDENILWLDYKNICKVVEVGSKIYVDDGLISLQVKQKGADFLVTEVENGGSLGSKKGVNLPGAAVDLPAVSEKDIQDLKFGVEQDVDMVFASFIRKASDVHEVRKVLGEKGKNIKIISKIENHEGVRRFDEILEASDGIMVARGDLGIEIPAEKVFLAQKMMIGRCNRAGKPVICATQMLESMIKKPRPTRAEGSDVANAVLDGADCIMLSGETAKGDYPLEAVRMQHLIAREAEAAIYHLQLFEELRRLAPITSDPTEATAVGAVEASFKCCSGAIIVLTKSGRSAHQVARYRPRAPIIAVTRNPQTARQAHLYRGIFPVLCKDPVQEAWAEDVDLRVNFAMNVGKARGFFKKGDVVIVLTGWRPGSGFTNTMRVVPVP
compound,measurement,setting,value
N[C@]1(C(=O)O)CCc2cc(P(=O)(O)O)ccc21,Potency,[1],> 46 µM (inactive)
same,Potency,[2],> 46 µM (inactive)
same,Potency,[3],inactive
same,Potency,[4],inactive
same,Potency,[5],inactive
same,Potency,[6],inactive
same,Potency,[7],inactive
same,Potency,[8],inactive
C[N+]1(C)CCc2cc3c(cc2[C@@H]1[C@@H]1C(=O)Oc2c1ccc1c2OCO1)OCO3,Potency,[9],inactive and 1.26 µM (active)
same,Potency,[1],> 46 µM (inactive)
same,Potency,[2],> 46 µM (inactive)
same,Potency,[3],inactive
same,Potency,[4],inactive
same,Potency,[10],inactive
same,Potency,[6],inactive
same,Potency,[7],inactive
same,Potency,[8],inactive
C#CCCCCCCCCCCCCCCCC(=O)O,Potency,[9],6.31 µM (active)
same,Potency,[1],> 46 µM (inactive)
same,Potency,[4],inactive
same,Potency,[6],inactive
same,Potency,[7],inactive
same,Potency,[8],inactive
c1ccc2cc(C3=NCCN3)ncc2c1,Potency,[9],0.501 µM (active)
same,Potency,[1],> 46 µM (inactive)
same,Potency,[3],inactive
same,Potency,[4],inactive
same,Potency,[5],inactive
same,Potency,[6],inactive
same,Potency,[7],inactive
same,Potency,[8],inactive
NC1=NCCCC1,Potency,[1],> 46 µM (inactive)
same,Potency,[2],> 46 µM (inactive)
same,Potency,[3],inactive
same,Potency,[4],inactive
same,Potency,[5],inactive
same,Potency,[6],inactive
same,Potency,[7],inactive
same,Potency,[8],inactive
Fc1cccc(/C=N\N=C/c2cccc(F)c2)c1,Potency,[9],0.2 µM (active)
same,Potency,[2],> 46 µM (inactive)
same,Potency,[3],inactive
same,Potency,[4],inactive
same,outcome,[11],inactive
same,Potency,[10],inactive
same,Potency,[12],inactive
same,Potency,[13],3.16 µM (active)
same,Potency,[14],inactive
same,Potency,[15],inactive
same,outcome,[16],inactive
same,Potency,[17],2.51 µM (active)
same,Potency,[18],inactive
same,outcome,[19],inactive
same,Potency,[5],inactive
same,Potency,[6],inactive
same,Potency,[7],inactive
same,Potency,[8],inactive
CCCCCCCC(=O)O[C@H](CC(=O)O)C[N+](C)(C)C,Potency,[1],> 46 µM (inactive)
same,Potency,[2],> 46 µM (inactive)
same,Potency,[3],inactive
same,Potency,[5],inactive
same,Potency,[6],inactive
same,Potency,[7],inactive
same,Potency,[8],inactive
Cc1nc2ccc(NC(=O)Nc3ccnc4cccnc34)cc2o1,Potency,[9],1 µM (active)
same,Potency,[1],> 46 µM (inactive)
same,Potency,[2],> 46 µM (inactive)
same,Potency,[4],inactive
same,Potency,[10],inactive
same,Potency,[6],inactive
same,Potency,[7],inactive
same,Potency,[8],inactive
N[C@@H](Cc1cc(-c2ccc(Cl)cc2Cl)cc(CP(=O)(O)O)c1O)C(=O)O,Potency,[9],20 µM (active)
same,Potency,[1],> 46 µM (inactive)
same,Potency,[2],> 46 µM (inactive)
same,Potency,[3],inactive
same,Potency,[4],inactive
same,Potency,[6],inactive
same,Potency,[7],23.8 µM (active)
same,Potency,[8],inactive
